According to PubChem BioAssay (Tox21):
Results filed as inconclusive are left out. Activity calls are given as the source filed them. Unless noted, calls follow the shape of the full dose curve.

Tests used:
[1] = Nuclear factor erythroid 2-related factor 2/antioxidant responsive element (Nrf2/ARE) small molecule agonists: qHTS cell viability counter screen in human keratinocytes (AID 1919968; active = well fitted curve in the direction sought with a large enough effect in the repeat runs; an effect the other way counts as inactive or inconclusive; also: nearly all actives have a fitted effect of over 55% in size)
Method in brief: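 In human HaCaT keratinocytes stably expressing an ARE-driven luciferase, compound exposure lasted 23 h at 37 C under 5% CO2. Viable cells are quantified with a protease-based fluorogenic reagent (CellTiter-Fluor) read 1 h after addition.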

[2] = Nuclear factor erythroid 2-related factor 2/antioxidant responsive element (Nrf2/ARE) small molecule agonists: luciferase reporter gene qHTS assay in human keratinocytes (AID 1919969); also: nearly all actives have a fitted effect of over 35% in size
[3] = biological target: Gonadotropin-releasing hormone receptor (Homo sapiens) (UniProt P30968); assay: Human gonadotropin-releasing hormone receptor (GnRHR) small molecule agonists, calcium flux assay in GnRHR-HEK293 cells (AID 1920063); also: nearly all actives have a fitted effect of over 35% in size
Method in brief: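 Intracellular calcium rise is the read-out: engineered human GnRHR HEK293 cells, dye-loaded, are exposed to DMSO-dissolved compounds and fluorescence at Ex/Em 480/540 is tracked for 3 min.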

[4] = biological target: KiSS-1 receptor (Homo sapiens) (UniProt Q969F8); assay: Human kisspeptin (KISS1R) small molecule agonists, calcium flux assay in KISS1R-HEK293 cells (AID 1920064; active = well fitted curve in the direction sought with a large enough effect in the repeat runs; an effect the other way counts as inactive or inconclusive)
Method in brief: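 Concentration-response testing used 15 concentrations in triplicate on human KISS1R-expressing HEK293 cells. Calcium-dependent fluorescence (Ex/Em 480/540) was followed kinetically for 3 min after compound transfer.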

[5] = G protein-coupled receptor (GPCR) small molecule agonists, calcium flux assay: HEK293 wild type cell line counter screen (AID 1920065)
Method in brief: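 Fluorescence intensity signals activation. After overnight (18 h) culture and a 1 h calcium dye load at 37 C, compounds are added by pin tool and the plate read at 480/540 nm for 3 min in 1 s steps.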

[6] = p53 small molecule agonists, cell-based qHTS assay with human liver microsomes (AID 1963577);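 also: p53 response element beta-lactamase reporter cells with liver microsomes plus NADPH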
Method in brief: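 Reporter activation was measured by LiveBLAzer fluorescence intensity in p53RE-bla cells, which had been exposed to compounds for 16 h at 37 C alongside 0.5 mg/mL human liver microsomes and 0.5 mg/mL NADPH (final concentrations).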

[7] = p53 small molecule agonists, cell-based qHTS assay with rat liver microsomes (AID 1963578)
Method in brief: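 Compound in DMSO added to p53RE-bla cells 5 h post-plating; rat microsomes/NADPH 0.5 mg/mL final; 16 h, 37 C; LiveBLAzer 2 h RT.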

[8] = p53 small molecule agonists, cell-based qHTS assay with human liver microsomes: qHTS cell viability counter screen (AID 1963579); also: nearly all actives have a fitted effect of over 45% in size
Method in brief: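 HLM-supplemented (0.5 mg/mL final) and NADPH-supplemented (0.5 mg/mL final) p53RE-bla cultures, 4,000 cells per well, were dosed with compounds in DMSO for 16 h at 37 C; luminescent ATP detection (CellTiter-Glo, 30 min, room temperature) quantified surviving cells.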

[9] = p53 small molecule agonists, cell-based qHTS assay with rat liver microsomes: qHTS cell viability counter screen (AID 1963580); also: nearly all actives have a fitted effect of over 45% in size
Method in brief: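 Luminescent ATP readout (CellTiter-Glo, 30 min at room temperature) reports viability of p53RE-bla HCT-116 cells after 16 h at 37 C with test compounds under metabolic activation by rat liver microsomes and NADPH at 0.5 mg/mL final each.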

[10] = p53 small molecule agonists, cell-based qHTS assay (AID 1963582; active = well fitted activation curve with a large enough effect in the signal ratio in the repeat runs, not every such curve was filed as active; the % refers to the signal ratio)
Method in brief: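 After plating, p53RE-bla cells sat 5 h in the incubator; compounds or DMSO vehicle were pinned in; a 16 h incubation at 37 C followed; FRET substrate was added and, 2 h later at RT, fluorescence was measured.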

[11] = biological target: 5-hydroxytryptamine receptor 2A (Homo sapiens) (UniProt P28223); assay: 5-hydroxytryptamine receptor 2A (HTR2A) small molecule antagonists, cell-based qHTS assay (AID 1963586); also: nearly all actives have a fitted effect of over 45% in size
Method in brief: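 CHO cells stably expressing human HTR2A were plated for 18 h at 37 C, then loaded with calcium dye for 1 h. Compounds were preincubated 5 min at room temperature before DOI (4 nM solution) was added. Kinetic fluorescence was read for 3 min.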

[12] = biological target: 5-hydroxytryptamine receptor 2A (Homo sapiens) (UniProt P28223); assay: 5-hydroxytryptamine receptor 2A (HTR2A) small molecule agonists, cell-based qHTS assay (AID 1963587); also: nearly all actives have a fitted effect of over 30% in size
Method in brief: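 HTR2A-CHO cells, plated 18 h at 37 C/5% CO2, dye-loaded 1 h at 37 C; compounds in DMSO added by pin tool (agonist mode). Intracellular calcium flux read as kinetic fluorescence on FDSS over 2 min at 1 s intervals.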

[13] = biological target: Muscarinic acetylcholine receptor M1 (Homo sapiens) (UniProt P11229); assay: Cholinergic receptor muscarinic 1 (CHRM1) small molecule agonists, cell-based qHTS assay (AID 1963589); also: nearly all actives have a fitted effect of over 35% in size
Method in brief: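 Fluorescent calcium dye reports M1 activation in stably transfected CHO cells. Compounds, 15 concentrations, added after 1 h dye loading at 37 C; kinetic reading at 1 sec intervals.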

[14] = cAMP Responsive Elements (CRE) small molecule agonists, cell-based qHTS assay (AID 1963590)
Method in brief: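 Compound exposure lasted 3 h at 37 C/5% CO2 in CRE-bla HEK 293T cells grown in assay medium with 10% dialyzed FBS and 25 mM HEPES. Reporter signal came from LiveBLAzer B/G FRET substrate, 2 h, room temperature.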

[15] = cAMP Responsive Elements (CRE) small molecule antagonists, cell-based qHTS assay (AID 1963591; active = well fitted inhibition curve with a large enough effect in the signal ratio in the repeat runs, not every such curve was filed as active; the % refers to the signal ratio)
Method in brief: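 Stimulation used NKH477 at a final 0.25 uM for 3 h in compound-treated CRE-bla HEK293T cells, seeded 18 h beforehand. Reporter activity was measured with LiveBLAzer B/G FRET substrate after 2 h at room temperature.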

[16] = biological target: Beta-2 adrenergic receptor (Homo sapiens) (UniProt P07550); assay: Adrenergic beta2 receptor (ADRB2) small molecule antagonists, cell-based qHTS assay (AID 1963592); also: series mostly up to about 92 µM; nearly all actives have a fitted effect of over 50% in size
Method in brief: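 Assay format: CHO-ADRB2 cells, 18-20hr seeding at 37C/5% CO2, then compound plus 1nM isoproterenol agonist mix for 0.5hr RT. Homogeneous time-resolved fluorescence cAMP detection after 1hr, expressed as 665/615 nm ratio.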

[17] = biological target: Beta-2 adrenergic receptor (Homo sapiens) (UniProt P07550); assay: Adrenergic beta2 receptor (ADRB2) small molecule agonists, cell-based qHTS assay (AID 1963593);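 also: CHO cells stably overexpressing human ADRB2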
Method in brief: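 CHO cells stably over-expressing ADRB2 were plated overnight at 37C, then dosed with compounds plus a stimulation mix containing 100uM IBMX and 25uM Ro-20-1724 for 0.5hr at room temperature. cAMP was measured by HTRF competition, 1hr.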

[18] = biological target: D(2) dopamine receptor (Homo sapiens) (UniProt P14416); assay: Dopamine D2 receptor (DRD2) small molecule agonists, cell-based qHTS assay (AID 1963594); also: nearly all actives have a fitted effect of over 35% in size
Method in brief: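 HEK293 cells stably expressing DRD2 were cultured 24 h at 37 C, then given Ro20-1724 (0.1 mM final) and compounds for 10 min at room temperature. NKH477 (200nM) was then added for 30 min. cAMP was read by HTRF.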

[19] = biological target: D(2) dopamine receptor (Homo sapiens) (UniProt P14416); assay: Dopamine D2 receptor (DRD2) small molecule antagonists, cell-based qHTS assay (AID 1963595; active = well fitted inhibition curve with a large enough effect in the signal ratio in the repeat runs, with a control signal flat; the % refers to the signal ratio)
Method in brief: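 Antagonist mode in DRD2-HEK293 cells: after compound addition with 0.1 mM Ro20-1724, cells received quinpirole (12 nM) and NKH477 (200 nM) for 30 min at room temperature; HTRF cAMP read after 1 h detection.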

[20] = biological target: Muscarinic acetylcholine receptor M1 (Homo sapiens) (UniProt P11229); assay: Cholinergic receptor muscarinic 1 (CHRM1) small molecule antagonists, cell-based qHTS assay (AID 1963588); also: nearly all actives have a fitted effect of over 40% in size
Method in brief: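 Compounds were tested at 15 concentrations in three independent runs. Dye-loaded CHRM1-CHO cells were exposed 5 min at room temperature before stimulation by acetylcholine added at 50nM. Intracellular calcium was read kinetically on FDSS for 3 min.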

Measured: Potency

Sequence of Muscarinic acetylcholine receptor M1 (Homo sapiens) (P11229 whole entry, looked up): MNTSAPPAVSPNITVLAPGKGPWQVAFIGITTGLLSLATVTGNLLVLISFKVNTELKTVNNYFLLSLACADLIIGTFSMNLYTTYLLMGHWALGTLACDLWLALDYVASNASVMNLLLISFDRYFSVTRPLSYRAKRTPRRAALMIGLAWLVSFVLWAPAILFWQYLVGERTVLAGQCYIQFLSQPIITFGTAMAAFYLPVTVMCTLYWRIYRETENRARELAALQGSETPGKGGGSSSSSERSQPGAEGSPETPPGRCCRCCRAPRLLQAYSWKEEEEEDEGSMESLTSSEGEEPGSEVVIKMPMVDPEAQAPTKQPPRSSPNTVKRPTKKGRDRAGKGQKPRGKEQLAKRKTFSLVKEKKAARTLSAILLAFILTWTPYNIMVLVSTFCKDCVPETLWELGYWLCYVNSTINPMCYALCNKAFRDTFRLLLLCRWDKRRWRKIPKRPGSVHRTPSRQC
Sequence of Beta-2 adrenergic receptor (Homo sapiens) (P07550 whole entry, looked up): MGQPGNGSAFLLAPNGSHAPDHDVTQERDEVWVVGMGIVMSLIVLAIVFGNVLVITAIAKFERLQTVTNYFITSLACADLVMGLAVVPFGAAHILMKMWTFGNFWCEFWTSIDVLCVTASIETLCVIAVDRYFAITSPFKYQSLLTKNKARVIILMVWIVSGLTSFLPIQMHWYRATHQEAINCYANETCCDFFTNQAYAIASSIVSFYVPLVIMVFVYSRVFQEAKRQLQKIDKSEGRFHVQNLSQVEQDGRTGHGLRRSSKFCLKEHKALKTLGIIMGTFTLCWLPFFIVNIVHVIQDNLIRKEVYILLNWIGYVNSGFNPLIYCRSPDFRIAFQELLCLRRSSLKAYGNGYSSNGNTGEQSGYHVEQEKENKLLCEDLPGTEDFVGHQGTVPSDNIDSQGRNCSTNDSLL
Sequence of Gonadotropin-releasing hormone receptor (Homo sapiens) (P30968 whole entry, looked up): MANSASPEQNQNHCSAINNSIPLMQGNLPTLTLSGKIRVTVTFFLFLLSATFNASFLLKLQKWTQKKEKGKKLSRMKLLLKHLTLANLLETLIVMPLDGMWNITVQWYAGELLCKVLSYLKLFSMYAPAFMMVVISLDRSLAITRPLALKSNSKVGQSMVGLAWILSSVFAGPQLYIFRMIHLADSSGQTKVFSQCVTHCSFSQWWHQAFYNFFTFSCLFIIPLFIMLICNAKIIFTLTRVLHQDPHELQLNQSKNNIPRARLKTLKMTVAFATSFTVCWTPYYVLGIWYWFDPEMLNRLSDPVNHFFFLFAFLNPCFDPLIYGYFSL
Sequence of 5-hydroxytryptamine receptor 2A (Homo sapiens) (P28223 whole entry, looked up): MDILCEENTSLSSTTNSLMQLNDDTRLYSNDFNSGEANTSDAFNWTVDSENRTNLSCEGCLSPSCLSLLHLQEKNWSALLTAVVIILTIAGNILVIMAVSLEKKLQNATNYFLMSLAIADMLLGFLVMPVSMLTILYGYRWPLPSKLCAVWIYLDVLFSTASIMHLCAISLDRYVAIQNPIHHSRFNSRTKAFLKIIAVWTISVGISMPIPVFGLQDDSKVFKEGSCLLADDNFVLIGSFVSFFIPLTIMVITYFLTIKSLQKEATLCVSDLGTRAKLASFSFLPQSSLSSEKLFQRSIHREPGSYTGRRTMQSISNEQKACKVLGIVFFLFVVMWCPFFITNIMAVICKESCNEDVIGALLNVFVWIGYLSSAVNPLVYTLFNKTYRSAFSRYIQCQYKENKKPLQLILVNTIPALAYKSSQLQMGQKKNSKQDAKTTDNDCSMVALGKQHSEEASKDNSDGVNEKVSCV
Sequence of KiSS-1 receptor (Homo sapiens) (Q969F8 whole entry, looked up): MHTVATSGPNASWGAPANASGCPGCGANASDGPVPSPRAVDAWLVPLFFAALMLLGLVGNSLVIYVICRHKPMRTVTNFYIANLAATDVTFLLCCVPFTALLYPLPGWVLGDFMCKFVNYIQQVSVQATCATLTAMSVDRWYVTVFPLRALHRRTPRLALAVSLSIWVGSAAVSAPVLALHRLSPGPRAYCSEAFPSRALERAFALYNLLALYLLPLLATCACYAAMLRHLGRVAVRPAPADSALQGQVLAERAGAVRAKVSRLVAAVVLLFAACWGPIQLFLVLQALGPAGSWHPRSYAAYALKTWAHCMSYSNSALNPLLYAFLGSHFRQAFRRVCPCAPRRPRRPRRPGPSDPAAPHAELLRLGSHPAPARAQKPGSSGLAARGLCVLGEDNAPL
Sequence of D(2) dopamine receptor (Homo sapiens) (P14416 whole entry, looked up): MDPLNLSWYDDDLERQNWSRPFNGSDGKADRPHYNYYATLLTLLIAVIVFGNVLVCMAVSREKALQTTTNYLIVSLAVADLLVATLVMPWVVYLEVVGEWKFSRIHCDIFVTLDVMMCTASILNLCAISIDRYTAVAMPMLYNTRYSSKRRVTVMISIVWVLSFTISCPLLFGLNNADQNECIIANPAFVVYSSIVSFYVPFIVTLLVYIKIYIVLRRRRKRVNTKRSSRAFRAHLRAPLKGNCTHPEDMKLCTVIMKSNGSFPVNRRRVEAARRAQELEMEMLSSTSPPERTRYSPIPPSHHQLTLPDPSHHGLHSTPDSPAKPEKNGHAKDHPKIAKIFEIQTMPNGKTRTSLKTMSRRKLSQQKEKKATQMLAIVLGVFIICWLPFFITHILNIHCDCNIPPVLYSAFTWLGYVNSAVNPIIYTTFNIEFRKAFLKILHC

C=COCCCCO
not listed: [20]
inactive: all other assays above

N[C@H]1CN(c2c(F)cc3c(=O)c(C(=O)O)cn(C4C[C@H]4F)c3c2Cl)CC12CC2 (stereo partly drawn)
not listed: [14] | [15] | [16] | [17]
inactive: all other assays above

O=C(/C=C/c1ccccc1)OC/C=C/c1ccccc1
not listed: [14] | [16] | [17] | [19]
inactive: all other assays above

CN(C)CCOCCN(C)CCO
not listed: [12] | [17] | [18]
inactive: all other assays above

Oc1ccc2c(c1)OCO2
not listed: [12] | [16] | [17]
inactive: all other assays above

CCOC(=O)[C@H](CCc1ccccc1)N[C@@H](C)C(=O)N1Cc2cc(OC)c(OC)cc2C[C@H]1C(=O)O
not listed: [14] | [15] | [17]
inactive: all other assays above

O=C1Nc2cc(Cl)ccc2Oc2ccccc21
not listed: [11] | [15] | [17] | [19]
inactive: all other assays above
